According to the supplement of paper PMC11732987, “Enantioselective OTUD7B fragment discovery through chemoproteomics screening and high-throughput optimisation” (Communications Chemistry, 2025):

How the values were obtained:
Assay in all cases: log2 ratio of Biotin-Ahx-Ub-VS probe labelling (fragment/DMSO); higher = less target engagement (more negative = stronger competition), active = hit call of the paper (q ≤ 0.05, log2 ratio ≤ -1)
Settings in all cases: compound concentration: 200 uM; treatment time: 3 h
USP19 = target: T1, USP19 (UniProt O94966)
T1 sequence (whole entry): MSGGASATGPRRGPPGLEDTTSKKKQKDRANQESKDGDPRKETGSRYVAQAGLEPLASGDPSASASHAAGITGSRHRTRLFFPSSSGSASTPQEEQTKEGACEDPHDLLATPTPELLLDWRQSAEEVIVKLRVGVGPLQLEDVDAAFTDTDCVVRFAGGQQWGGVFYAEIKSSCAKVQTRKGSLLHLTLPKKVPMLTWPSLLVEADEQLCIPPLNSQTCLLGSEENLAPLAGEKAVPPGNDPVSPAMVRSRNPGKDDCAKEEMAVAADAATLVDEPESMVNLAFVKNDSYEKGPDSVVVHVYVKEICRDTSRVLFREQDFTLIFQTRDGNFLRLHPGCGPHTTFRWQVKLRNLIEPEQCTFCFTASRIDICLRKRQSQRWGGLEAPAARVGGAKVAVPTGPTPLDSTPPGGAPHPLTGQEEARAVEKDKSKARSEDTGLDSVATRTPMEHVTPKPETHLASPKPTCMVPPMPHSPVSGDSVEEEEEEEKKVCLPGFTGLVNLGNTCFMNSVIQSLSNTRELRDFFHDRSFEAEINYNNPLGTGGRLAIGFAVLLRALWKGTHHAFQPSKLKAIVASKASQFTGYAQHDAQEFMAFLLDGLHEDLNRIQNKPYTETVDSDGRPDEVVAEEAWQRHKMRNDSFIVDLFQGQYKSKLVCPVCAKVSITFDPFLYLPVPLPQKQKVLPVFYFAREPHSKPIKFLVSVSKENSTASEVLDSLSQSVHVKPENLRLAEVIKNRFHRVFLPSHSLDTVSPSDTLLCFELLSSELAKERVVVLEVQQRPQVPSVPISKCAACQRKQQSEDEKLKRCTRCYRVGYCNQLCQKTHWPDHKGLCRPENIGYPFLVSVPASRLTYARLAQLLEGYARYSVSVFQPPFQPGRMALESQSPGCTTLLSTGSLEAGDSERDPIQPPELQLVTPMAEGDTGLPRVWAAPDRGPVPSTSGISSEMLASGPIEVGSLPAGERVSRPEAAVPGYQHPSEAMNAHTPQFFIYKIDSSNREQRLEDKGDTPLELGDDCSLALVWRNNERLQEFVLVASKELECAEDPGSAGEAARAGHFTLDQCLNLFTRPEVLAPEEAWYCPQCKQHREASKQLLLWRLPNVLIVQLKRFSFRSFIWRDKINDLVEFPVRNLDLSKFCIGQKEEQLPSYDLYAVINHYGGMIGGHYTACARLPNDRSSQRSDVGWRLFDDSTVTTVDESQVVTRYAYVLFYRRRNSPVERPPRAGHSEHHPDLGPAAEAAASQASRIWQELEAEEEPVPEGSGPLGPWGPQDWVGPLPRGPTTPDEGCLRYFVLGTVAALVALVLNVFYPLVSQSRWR
Procedure, shortened: (§1)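 Each value is an average log2 ratio of fragment to vehicle, tested by unpaired t-test. The underlying Spectronaut label-free quantities were global-median-normalised, and only proteins with ≥2 unique peptides were included. Triplicate HEK293T lysate samples (495 µg) were exposed to fragment at 200 µM or vehicle for 3 h, then to Biotin-Ahx-Ub-VS at 0.5 µM final for 1 h, before NeutrAvidin enrichment of labelled DUBs, LysC and trypsin digestion, and diaPASEF LC-MS/MS.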

USP22 = target: T2, USP22 (UniProt Q9UPT9)
T2 sequence (whole entry): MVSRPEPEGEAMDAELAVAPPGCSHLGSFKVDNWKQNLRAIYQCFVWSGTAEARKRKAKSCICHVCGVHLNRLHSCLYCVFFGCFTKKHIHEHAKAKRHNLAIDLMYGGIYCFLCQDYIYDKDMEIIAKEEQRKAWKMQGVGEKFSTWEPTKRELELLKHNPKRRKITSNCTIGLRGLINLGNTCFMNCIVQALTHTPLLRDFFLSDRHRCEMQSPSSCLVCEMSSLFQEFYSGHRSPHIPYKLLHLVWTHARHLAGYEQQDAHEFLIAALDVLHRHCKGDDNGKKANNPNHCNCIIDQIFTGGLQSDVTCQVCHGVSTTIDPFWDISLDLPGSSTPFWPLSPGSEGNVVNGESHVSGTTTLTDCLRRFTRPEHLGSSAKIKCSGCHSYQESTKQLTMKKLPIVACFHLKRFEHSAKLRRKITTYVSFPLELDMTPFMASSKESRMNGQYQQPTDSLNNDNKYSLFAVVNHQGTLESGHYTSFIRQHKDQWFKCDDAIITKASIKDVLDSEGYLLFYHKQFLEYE
Procedure, shortened: as §1

USP24 = USP24 (UniProt Q9UPU5)
Procedure, shortened: as §1

USP25 = target: T3, USP25 (UniProt Q9UHP3)
T3 sequence (whole entry): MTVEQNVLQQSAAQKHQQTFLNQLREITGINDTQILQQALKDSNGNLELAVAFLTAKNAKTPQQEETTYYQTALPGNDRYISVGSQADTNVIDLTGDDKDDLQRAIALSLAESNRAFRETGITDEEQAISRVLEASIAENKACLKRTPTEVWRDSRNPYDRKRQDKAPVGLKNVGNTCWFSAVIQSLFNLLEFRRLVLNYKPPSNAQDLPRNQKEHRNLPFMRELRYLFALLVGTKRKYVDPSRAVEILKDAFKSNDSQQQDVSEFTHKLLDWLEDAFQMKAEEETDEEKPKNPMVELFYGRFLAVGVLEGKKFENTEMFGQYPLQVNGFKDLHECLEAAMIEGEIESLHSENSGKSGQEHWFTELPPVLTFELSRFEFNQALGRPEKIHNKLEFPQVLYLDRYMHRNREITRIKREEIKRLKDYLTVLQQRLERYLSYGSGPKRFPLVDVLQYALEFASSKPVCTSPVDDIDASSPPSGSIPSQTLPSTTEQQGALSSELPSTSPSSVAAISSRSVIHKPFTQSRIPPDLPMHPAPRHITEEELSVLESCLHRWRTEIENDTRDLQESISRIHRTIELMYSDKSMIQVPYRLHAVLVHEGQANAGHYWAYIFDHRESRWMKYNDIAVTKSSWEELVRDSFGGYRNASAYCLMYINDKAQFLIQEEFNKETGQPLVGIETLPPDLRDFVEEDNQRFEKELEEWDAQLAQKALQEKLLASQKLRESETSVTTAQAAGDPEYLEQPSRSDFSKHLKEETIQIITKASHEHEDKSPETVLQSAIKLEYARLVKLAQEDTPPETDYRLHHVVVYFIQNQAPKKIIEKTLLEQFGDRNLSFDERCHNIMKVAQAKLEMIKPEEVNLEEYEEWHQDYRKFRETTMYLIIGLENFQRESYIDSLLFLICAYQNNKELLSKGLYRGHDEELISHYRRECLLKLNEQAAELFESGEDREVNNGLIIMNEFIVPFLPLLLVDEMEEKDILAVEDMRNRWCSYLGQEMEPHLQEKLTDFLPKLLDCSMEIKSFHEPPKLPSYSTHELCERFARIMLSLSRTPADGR
Procedure, shortened: as §1

USP28 = target: T4, USP28 (UniProt Q96RU2)
T4 sequence (whole entry): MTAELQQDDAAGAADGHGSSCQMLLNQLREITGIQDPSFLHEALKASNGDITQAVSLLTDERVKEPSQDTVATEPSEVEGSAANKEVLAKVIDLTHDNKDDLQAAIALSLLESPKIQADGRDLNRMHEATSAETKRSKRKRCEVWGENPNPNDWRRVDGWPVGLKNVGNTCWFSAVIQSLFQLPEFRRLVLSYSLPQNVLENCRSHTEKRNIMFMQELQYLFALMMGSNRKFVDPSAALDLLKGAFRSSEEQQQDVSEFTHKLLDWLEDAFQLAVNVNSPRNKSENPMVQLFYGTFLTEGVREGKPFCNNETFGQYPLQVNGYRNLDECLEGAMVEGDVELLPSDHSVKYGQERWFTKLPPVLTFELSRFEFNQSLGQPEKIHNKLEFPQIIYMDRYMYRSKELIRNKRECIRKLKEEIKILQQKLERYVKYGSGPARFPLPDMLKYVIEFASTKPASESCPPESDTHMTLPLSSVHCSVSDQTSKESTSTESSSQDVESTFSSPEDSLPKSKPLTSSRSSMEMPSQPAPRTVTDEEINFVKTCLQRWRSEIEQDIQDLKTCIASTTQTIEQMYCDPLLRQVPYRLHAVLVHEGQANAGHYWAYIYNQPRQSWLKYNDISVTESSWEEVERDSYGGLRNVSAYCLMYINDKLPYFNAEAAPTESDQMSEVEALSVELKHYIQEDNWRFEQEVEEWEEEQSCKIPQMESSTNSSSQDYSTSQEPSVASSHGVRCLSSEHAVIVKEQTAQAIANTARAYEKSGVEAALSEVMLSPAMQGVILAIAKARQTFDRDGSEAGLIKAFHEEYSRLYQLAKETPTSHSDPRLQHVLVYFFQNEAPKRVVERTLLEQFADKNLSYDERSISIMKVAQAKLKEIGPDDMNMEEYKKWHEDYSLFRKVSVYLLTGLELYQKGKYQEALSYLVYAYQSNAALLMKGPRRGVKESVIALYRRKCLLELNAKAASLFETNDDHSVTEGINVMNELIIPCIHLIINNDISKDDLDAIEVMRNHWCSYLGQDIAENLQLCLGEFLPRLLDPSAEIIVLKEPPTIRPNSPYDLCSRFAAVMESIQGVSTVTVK
Procedure, shortened: as §1

Measured: log2 ratio of Biotin-Ahx-Ub-VS probe labelling

Chain of USP24 (Q9UPU5 whole entry): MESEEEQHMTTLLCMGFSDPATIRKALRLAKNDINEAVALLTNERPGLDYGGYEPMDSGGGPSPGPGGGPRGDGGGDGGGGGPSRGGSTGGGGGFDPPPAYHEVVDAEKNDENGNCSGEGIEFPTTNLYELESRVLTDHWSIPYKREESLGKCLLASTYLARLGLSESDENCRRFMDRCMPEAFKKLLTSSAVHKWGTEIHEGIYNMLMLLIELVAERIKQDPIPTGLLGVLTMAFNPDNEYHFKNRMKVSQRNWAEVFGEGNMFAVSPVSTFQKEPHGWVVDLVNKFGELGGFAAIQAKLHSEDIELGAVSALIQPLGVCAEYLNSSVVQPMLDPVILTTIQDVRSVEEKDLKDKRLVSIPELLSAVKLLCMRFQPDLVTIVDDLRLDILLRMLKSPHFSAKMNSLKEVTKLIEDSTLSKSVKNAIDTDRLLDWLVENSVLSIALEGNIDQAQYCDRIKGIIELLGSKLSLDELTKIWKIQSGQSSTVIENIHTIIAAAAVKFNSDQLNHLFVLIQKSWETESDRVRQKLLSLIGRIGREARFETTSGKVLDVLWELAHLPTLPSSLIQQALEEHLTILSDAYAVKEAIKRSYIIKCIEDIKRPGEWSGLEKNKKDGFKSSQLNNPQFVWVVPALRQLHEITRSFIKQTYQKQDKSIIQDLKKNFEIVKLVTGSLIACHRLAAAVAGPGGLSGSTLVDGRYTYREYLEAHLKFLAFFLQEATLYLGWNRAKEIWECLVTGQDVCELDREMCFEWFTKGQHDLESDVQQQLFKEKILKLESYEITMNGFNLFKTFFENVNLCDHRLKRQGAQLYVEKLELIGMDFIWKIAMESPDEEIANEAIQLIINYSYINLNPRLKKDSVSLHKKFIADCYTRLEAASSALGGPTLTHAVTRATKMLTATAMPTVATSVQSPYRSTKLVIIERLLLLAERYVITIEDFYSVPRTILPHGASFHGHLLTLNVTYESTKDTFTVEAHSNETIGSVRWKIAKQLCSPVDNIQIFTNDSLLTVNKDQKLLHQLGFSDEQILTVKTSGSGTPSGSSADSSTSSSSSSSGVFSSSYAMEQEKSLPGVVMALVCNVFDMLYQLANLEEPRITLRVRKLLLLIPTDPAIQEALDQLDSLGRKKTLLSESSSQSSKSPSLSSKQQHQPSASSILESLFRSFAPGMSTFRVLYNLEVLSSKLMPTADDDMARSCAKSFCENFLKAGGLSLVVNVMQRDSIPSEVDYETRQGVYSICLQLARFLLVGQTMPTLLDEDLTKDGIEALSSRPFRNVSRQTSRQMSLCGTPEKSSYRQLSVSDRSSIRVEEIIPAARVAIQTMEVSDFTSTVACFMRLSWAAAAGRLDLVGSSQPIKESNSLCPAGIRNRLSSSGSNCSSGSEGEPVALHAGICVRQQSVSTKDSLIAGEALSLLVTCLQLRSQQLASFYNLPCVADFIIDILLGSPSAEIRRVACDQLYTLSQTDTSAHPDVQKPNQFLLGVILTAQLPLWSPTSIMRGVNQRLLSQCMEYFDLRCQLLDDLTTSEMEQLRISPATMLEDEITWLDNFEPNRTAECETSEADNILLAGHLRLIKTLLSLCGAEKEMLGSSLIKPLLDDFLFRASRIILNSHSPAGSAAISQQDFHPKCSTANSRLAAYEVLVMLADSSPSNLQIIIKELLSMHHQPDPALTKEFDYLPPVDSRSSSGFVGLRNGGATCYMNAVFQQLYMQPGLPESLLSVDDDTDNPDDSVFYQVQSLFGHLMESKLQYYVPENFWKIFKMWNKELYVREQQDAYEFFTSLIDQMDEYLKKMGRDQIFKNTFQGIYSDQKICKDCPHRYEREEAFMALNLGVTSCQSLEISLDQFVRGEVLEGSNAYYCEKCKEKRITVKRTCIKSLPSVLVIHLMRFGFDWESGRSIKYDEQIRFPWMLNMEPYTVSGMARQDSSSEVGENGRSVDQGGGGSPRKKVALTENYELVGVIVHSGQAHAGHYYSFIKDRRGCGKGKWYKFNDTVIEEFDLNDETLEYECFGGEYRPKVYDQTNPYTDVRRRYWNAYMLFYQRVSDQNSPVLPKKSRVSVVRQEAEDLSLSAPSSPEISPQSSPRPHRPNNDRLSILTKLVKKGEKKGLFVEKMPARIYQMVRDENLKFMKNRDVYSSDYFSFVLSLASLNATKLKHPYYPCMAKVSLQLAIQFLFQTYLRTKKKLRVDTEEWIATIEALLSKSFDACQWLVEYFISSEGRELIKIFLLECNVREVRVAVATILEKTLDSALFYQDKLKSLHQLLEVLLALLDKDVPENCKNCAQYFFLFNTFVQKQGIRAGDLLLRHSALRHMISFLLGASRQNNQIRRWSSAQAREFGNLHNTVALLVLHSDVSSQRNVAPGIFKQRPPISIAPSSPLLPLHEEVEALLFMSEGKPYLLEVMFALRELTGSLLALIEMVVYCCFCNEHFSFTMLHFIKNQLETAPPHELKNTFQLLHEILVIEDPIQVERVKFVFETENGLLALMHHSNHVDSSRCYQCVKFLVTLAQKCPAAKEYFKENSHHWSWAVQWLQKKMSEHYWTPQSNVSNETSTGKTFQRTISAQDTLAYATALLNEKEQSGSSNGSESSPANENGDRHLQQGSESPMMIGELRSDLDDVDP

Cc1ccn2cc(CNC(=O)CCl)nc2c1.Cl
inactive: USP19 -0.148 | USP22 -0.112 | USP24 -0.106 | USP25 -0.398 | USP28 -0.272
